Molecules are shown by their SMILES. Compounds without any hit were thinned out: in the full panel of roughly 83,000, 20% have a hit.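 Note: values are percent growth. 100 is the growth of untreated cells, values between 100 and 0 indicate rising inhibition; between -100 and 0 indicates cell death.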 A number with no mark means an inactive call. Active and inactive are the calls of the source. Rule for the calls: active = growth percent below 10; inactive = the rest.

The subject of the experiment is SW-620 colon. The experiment in a line: NCI-60 one-dose screen, 48 h (100 = growth as untreated, 0 = no growth, -100 = all killed). As to conditions: 10 µM unless noted.
Regarding `CCN(CC)CCCNc1ccc(Nc2ccc(OC)cc2)cc1`, the growth was 49.7%.
As for `COc1ccc(-c2c(N)n[nH]c2-c2ccc(Cl)cc2O)cc1OC`, the growth is 102%.
The figure for `c1csc(-c2c3ccc(=[N+]4CCCCC4)cc-3oc3cc(N4CCCCC4)ccc23)c1` is -76% (active); for `NS(=O)(=O)c1ccc(-n2nc(C(=O)N/N=C\c3ccc(F)cc3)cc2-c2ccc(Cl)cc2)cc1` it is 95.8%.
With `CCN(CC)c1ccc(C(=O)c2ccc(N(CC)CC)cc2)cc1` the figure was 26.4%; with `COc1ccc(-c2nc(SCC(=O)Nc3nc(-c4ccccc4)cs3)[nH]c(=O)c2C#N)cc1`, 97.4%.
For the compound `O=S(=O)(O)c1ccc(N/N=C/c2ccccc2Cl)cc1`, the growth is 108%.
With `CC(C)(C)OC(=O)Nc1ccc2c(c1)C(NC(=O)Nc1cccc(C#N)c1)CC(C)(C)O2` (stereo not drawn) the figure was 48.7%.
With `CCCCCCCCCCCC(c1ccccc1)[N+](C)(C)C` (stereo not drawn) the figure was 41.9%; with `COc1ccc(C(=NN=C(N)N)c2ccc(OC)cc2)cc1`, 25.3%; with `COc1ccc(NC(=O)CSc2nnc(-c3cc(-c4ccccc4)nc4ccccc34)n2-c2ccccc2)cc1`, 101%.
With `O=C(NC(CSSCC(NC(=O)c1ccccc1)C(=O)O)C(=O)O)c1ccccc1` (stereo not drawn) the figure was 103%; with `Cn1c(=O)c2[nH]c(NN)nc2n(C)c1=O`, 97.8%; with `N/C(=N/N=C/c1ccccc1)N/N=C\c1ccccc1`, 33.5%.
Turning to `CCN(CCNc1ccc(C)c2sc3ccccc3c(=O)c12)CC(C)(C)O`, the growth was 73.6%.
With `N#Cc1nc(C#N)c(Sc2ccccc2)c(Sc2ccccc2)c1Sc1ccccc1` the figure was -67.2% (active).
The figure for `COc1ccc(C(=O)Nn2c(NCC(=O)N3c4ccccc4Sc4ccccc43)nnc2-c2ccc(O)cc2)cc1` is 104%.
The figure for `CCC1(C2CCCC2)NC(=O)NC1=O` (stereo not drawn) is 104%; for `O=[N+]([O-])c1ccc(C2CC(c3ccccc3)=Nc3ccccc3S2)cc1` (stereo not drawn) it is 79.4%.
Regarding `Cn1c(=O)c2c(nc(Cl)n2CCl)n(C)c1=O`, the growth is 45.9%.
The figure for `O=C(CCCCCCSc1nc(-c2ccccc2)cc(-c2ccc(Cl)cc2)n1)NO` is 11.9%.
The figure for `CC1(C)CC(=O)CC2(C1)N=C(N)Nc1nc3ccccc3n12` (stereo not drawn) is 109%; for `COc1ccccc1N1C(=O)/C(=C/C2=Cc3ccccc3OC2)SC1=S` it is 95.4%; for `O=C(CSc1nccc(Nc2ccc(S(=O)(=O)Nc3nccs3)cc2)n1)c1ccc(F)cc1` it is 99.6%.
With `O=C1Nc2ccccc2/C1=C/c1cn(C(=O)c2c(Cl)cccc2Cl)c2ccccc12` the figure was 45.5%.
As for `O=C1Nc2ccccc2/C1=C/c1cn(C(=O)c2ccc(Cl)cc2)c2ccccc12`, the growth is 102%.
With `N=C1CCC(=N)c2c1c(O)c1ccccc1c2O` the figure was 101%; with `Cc1ccc(S(=O)(=O)N/N=C\c2cc(Cl)ccc2O)cc1`, 81.4%.
Regarding `COc1ccc(-c2[nH]c(=S)n(C(CC3(C)NCC(=O)N3n3c(-c4ccccc4)cc(C)nc3=S)c3ccc(OC)cc3)c(=O)c2Br)cc1` (stereo not drawn), the growth is 37.2%.
With `COc1cc(N2C(=O)c3nccnc3C2=O)cc(OC)c1OC` the figure was 104%; with `COc1ccc(Cl)cc1NC(=O)C(Br)C(Br)C(=O)O` (stereo not drawn), 8.71% (active); with `CS(=O)(=O)c1ccc(Nc2nc(N[C@H]3CCCC[C@H]3N)nc3cc[nH]c(=O)c23)cc1`, 6.42% (active).
With `O=c1oc2ccccc2c(Cl)c1Cl` the figure was 48.9%.
The figure for `COc1ccc(NC(=O)CSc2nnc(-c3cc(-c4ccc(S(N)(=O)=O)cc4)nc4ccccc34)n2-c2ccccc2)cc1` is 97.6%; for `CCC(CO)Nc1nc2ccc(Cl)cc2c2ccccc12` (stereo not drawn) it is 79.7%.
Take `Cc1ccc(C2SCC(=O)N2Cc2ccccc2)cc1` (stereo not drawn): the growth was 107%.
With `CCOC(=O)c1csc(NC(=O)COc2cccc(/C=C3\Oc4cc(OC)ccc4C3=O)c2)n1` the figure was 108%; with `N#C/C(=C\c1ccc(-c2ccccc2F)o1)c1nc(-c2ccco2)cs1`, 96.1%.
